# Test results reported in PubChem BioAssay AID1159580 (chemical genetic matrix, 2015).
# About 2,000 (36%) of roughly 5,500 compounds were called active. Not shown: some 18% with an inconclusive outcome. This is one part of the list. Unmarked numbers belong to inactive results. Cut-off read from the data, not from the text of the source: active = normalized growth mostly below about 0.91 (no sharp cut-off); inconclusive = no clear call, values can overlap the other calls; inactive = mostly above about 0.92.
# Assay: chemical genetic growth profiling, strain panel (AID 1159580);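 note: tested at 20 µM; growth read once vehicle control cultures reached saturation at 30 °C; 1 = growth at the plate median or of vehicle wells; lower values mean less growth of the strain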
# Settings: growth OD
# [1] = S. cerevisiae deletion strains, locus YDL101C, strain DUN1, stronger effect = lower value
# [2] = S. cerevisiae deletion strains, locus YHR030C, strain SLT2, stronger effect = lower value
compound,measurement,setting,value
Cc1cccc(Cl)c1/C=N\NC(N)=S,normalized growth,"S. cerevisiae deletion strains, locus YAR019C, strain CDC15, stronger effect = lower value",0.868 (active)
same,normalized growth,"S. cerevisiae deletion strains, locus YBL105C, strain PKC1, stronger effect = lower value",0.911
same,normalized growth,"S. cerevisiae deletion strains, locus YBR135W, strain CKS1, stronger effect = lower value",0.904
same,normalized growth,"S. cerevisiae deletion strains, locus YBR136W, strain MEC1, stronger effect = lower value",0.862 (active)
same,normalized growth,"S. cerevisiae deletion strains, locus YBR160W, strain CDC28, stronger effect = lower value",0.892 (active)
same,normalized growth,"S. cerevisiae deletion strains, locus YDL017W, strain CDC7, stronger effect = lower value",0.896 (active)
same,normalized growth,"S. cerevisiae deletion strains, locus YDL028C, strain MPS1, stronger effect = lower value",0.88 (active)
same,normalized growth,[1],0.89 (active)
same,normalized growth,"S. cerevisiae deletion strains, locus YDL108W, strain KIN28, stronger effect = lower value",0.869 (active)
same,normalized growth,"S. cerevisiae deletion strains, locus YDL132W, strain cdc53, stronger effect = lower value",0.877 (active)
same,normalized growth,"S. cerevisiae deletion strains, locus YDL214C, strain PRR2, stronger effect = lower value",0.867
same,normalized growth,"S. cerevisiae deletion strains, locus YDR052C, strain DBF4, stronger effect = lower value",0.858 (active)
same,normalized growth,"S. cerevisiae deletion strains, locus YDR054C, strain cdc34, stronger effect = lower value",0.865 (active)
same,normalized growth,"S. cerevisiae deletion strains, locus YDR226W, strain ADK1, stronger effect = lower value",0.826 (active)
same,normalized growth,"S. cerevisiae deletion strains, locus YDR477W, strain SNF1, stronger effect = lower value",0.765
same,normalized growth,"S. cerevisiae deletion strains, locus YER123W, strain YCK3, stronger effect = lower value",0.873
same,normalized growth,"S. cerevisiae deletion strains, locus YER133W, strain GLC7, stronger effect = lower value",0.805
same,normalized growth,"S. cerevisiae deletion strains, locus YFL009W, strain cdc4, stronger effect = lower value",0.881 (active)
same,normalized growth,"S. cerevisiae deletion strains, locus YFL029C, strain CAK1, stronger effect = lower value",0.865 (active)
same,normalized growth,"S. cerevisiae deletion strains, locus YFR003C, strain YPI1, stronger effect = lower value",0.899 (active)
same,normalized growth,"S. cerevisiae deletion strains, locus YFR019W, strain FAB1, stronger effect = lower value",0.957
same,normalized growth,"S. cerevisiae deletion strains, locus YFR028C, strain CDC14, stronger effect = lower value",0.828 (active)
same,normalized growth,"S. cerevisiae deletion strains, locus YGR040W, strain KSS1, stronger effect = lower value",0.8
same,normalized growth,"S. cerevisiae deletion strains, locus YGR052W, strain FMP48, stronger effect = lower value",0.818
same,normalized growth,"S. cerevisiae deletion strains, locus YGR092W, strain DBF2, stronger effect = lower value",0.79
same,normalized growth,[2],0.644 (active)
same,normalized growth,"S. cerevisiae deletion strains, locus YHR079C, strain IRE1, stronger effect = lower value",0.94
same,normalized growth,"S. cerevisiae deletion strains, locus YHR082C, strain KSP1, stronger effect = lower value",0.893
same,normalized growth,"S. cerevisiae deletion strains, locus YHR205W, strain SCH9, stronger effect = lower value",1.02
same,normalized growth,"S. cerevisiae deletion strains, locus YIL147C, strain SLN1, stronger effect = lower value",0.87 (active)
same,normalized growth,"S. cerevisiae deletion strains, locus YJL095W, strain BCK1, stronger effect = lower value",0.934
same,normalized growth,"S. cerevisiae deletion strains, locus YJL128C, strain PBS2, stronger effect = lower value",0.973
same,normalized growth,"S. cerevisiae deletion strains, locus YJL157C, strain FAR1, stronger effect = lower value",0.855
same,normalized growth,"S. cerevisiae deletion strains, locus YJR016C, strain ILV3, stronger effect = lower value",0.885 (active)
same,normalized growth,"S. cerevisiae deletion strains, locus YJR066W, strain TOR1 (second series), stronger effect = lower value",0.837
same,normalized growth,"S. cerevisiae deletion strains, locus YJR066W, strain TOR1, stronger effect = lower value",0.755
same,normalized growth,"S. cerevisiae deletion strains, locus YKL048C, strain ELM1, stronger effect = lower value",0.88
same,normalized growth,"S. cerevisiae deletion strains, locus YKL067W, strain YNK1, stronger effect = lower value",0.886
same,normalized growth,"S. cerevisiae deletion strains, locus YKL101W, strain HSL1, stronger effect = lower value",0.919
same,normalized growth,"S. cerevisiae deletion strains, locus YKL193C, strain SDS22, stronger effect = lower value",0.872 (active)
same,normalized growth,"S. cerevisiae deletion strains, locus YKL203C, strain TOR2, stronger effect = lower value",0.671 (active)
same,normalized growth,"S. cerevisiae deletion strains, locus YLR113W, strain HOG1, stronger effect = lower value",1.04
same,normalized growth,"S. cerevisiae deletion strains, locus YLR133W, strain CKI1, stronger effect = lower value",0.886
same,normalized growth,"S. cerevisiae deletion strains, locus YLR403W, strain SFP1, stronger effect = lower value",0.756
same,normalized growth,"S. cerevisiae deletion strains, locus YML070W, strain DAK1, stronger effect = lower value",0.932
same,normalized growth,"S. cerevisiae deletion strains, locus YMR205C, strain PFK2 (second series), stronger effect = lower value",0.886
same,normalized growth,"S. cerevisiae deletion strains, locus YMR277W, strain FCP1, stronger effect = lower value",0.87 (active)
same,normalized growth,"S. cerevisiae deletion strains, locus YNL006W, strain LST8, stronger effect = lower value",0.953
same,normalized growth,"S. cerevisiae deletion strains, locus YNL020C, strain ARK1, stronger effect = lower value",0.904
same,normalized growth,"S. cerevisiae deletion strains, locus YNL161W, strain CBK1, stronger effect = lower value",0.924
same,normalized growth,"S. cerevisiae deletion strains, locus YNL183C, strain NPR1, stronger effect = lower value",0.77
same,normalized growth,"S. cerevisiae deletion strains, locus YNL207W, strain RIO2, stronger effect = lower value",0.845 (active)
same,normalized growth,"S. cerevisiae deletion strains, locus YNL222W, strain SSU72, stronger effect = lower value",0.931
same,normalized growth,"S. cerevisiae deletion strains, locus YNL307C, strain MCK1 (second series), stronger effect = lower value",0.797
same,normalized growth,"S. cerevisiae deletion strains, locus YOL136C, strain PFK27, stronger effect = lower value",0.948
same,normalized growth,"S. cerevisiae deletion strains, locus YOR061W, strain CKA2, stronger effect = lower value",0.864
same,normalized growth,"S. cerevisiae deletion strains, locus YOR119C, strain RIO1, stronger effect = lower value",0.625 (active)
same,normalized growth,"S. cerevisiae deletion strains, locus YOR231W, strain MKK1, stronger effect = lower value",0.949
same,normalized growth,"S. cerevisiae deletion strains, locus YOR329C, strain SCD5, stronger effect = lower value",0.927
same,normalized growth,"S. cerevisiae deletion strains, locus YPL031C, strain PHO85, stronger effect = lower value",0.824
same,normalized growth,"S. cerevisiae deletion strains, locus YPL153C, strain RAD53, stronger effect = lower value",0.868
same,normalized growth,"S. cerevisiae deletion strains, locus YPL204W, strain HRR25, stronger effect = lower value",0.877
same,normalized growth,"S. cerevisiae deletion strains, locus YPL209C, strain IPL1, stronger effect = lower value",0.912
same,normalized growth,"S. cerevisiae deletion strains, locus YPL256C, strain CLN2, stronger effect = lower value",1.03
same,normalized growth,"S. cerevisiae deletion strains, locus YPR025C, strain CCL1, stronger effect = lower value",0.914
same,normalized growth,"S. cerevisiae deletion strains, locus YPR106W, strain ISR1, stronger effect = lower value",0.927
same,normalized growth,"S. cerevisiae deletion strains, locus YPR111W, strain DBF20, stronger effect = lower value",0.919
same,normalized growth,"S. cerevisiae deletion strains, strain NNK1, stronger effect = lower value",0.932
NC(=S)N/N=C\c1cc(F)cc(F)c1,normalized growth,"S. cerevisiae deletion strains, locus YAL013W, strain DEP1, stronger effect = lower value",0.97
same,normalized growth,"S. cerevisiae deletion strains, locus YBR229C, strain ROT2, stronger effect = lower value",1.01
same,normalized growth,[1],1.04
same,normalized growth,"S. cerevisiae deletion strains, locus YDR150W, strain NUM1, stronger effect = lower value",0.96
same,normalized growth,"S. cerevisiae deletion strains, locus YEL061C, strain CIN8, stronger effect = lower value",0.94
same,normalized growth,"S. cerevisiae deletion strains, locus YGR078C, strain PAC10, stronger effect = lower value",0.998
same,normalized growth,"S. cerevisiae deletion strains, locus YGR229C, strain SMI1, stronger effect = lower value",0.944
same,normalized growth,[2],0.778
same,normalized growth,"S. cerevisiae deletion strains, locus YHR087W, strain rtc3, stronger effect = lower value",1.08
same,normalized growth,"S. cerevisiae deletion strains, locus YJL187C, strain SWE1, stronger effect = lower value",0.971
same,normalized growth,"S. cerevisiae deletion strains, locus YJR043C, strain POL32, stronger effect = lower value",0.98
same,normalized growth,"S. cerevisiae deletion strains, locus YJR075W, strain HOC1, stronger effect = lower value",1.02
same,normalized growth,"S. cerevisiae deletion strains, locus YLR039C, strain RIC1, stronger effect = lower value",1.05
same,normalized growth,"S. cerevisiae deletion strains, locus YLR058C, strain SHM2 (second series), stronger effect = lower value",0.994
same,normalized growth,"S. cerevisiae deletion strains, locus YLR085C, strain ARP6, stronger effect = lower value",0.34 (active)
same,normalized growth,"S. cerevisiae deletion strains, locus YLR262C, strain YPT6, stronger effect = lower value",1.04
same,normalized growth,"S. cerevisiae deletion strains, locus YML094W, strain GIM5, stronger effect = lower value",0.923
same,normalized growth,"S. cerevisiae deletion strains, locus YMR219W, strain ESC1, stronger effect = lower value",0.999
same,normalized growth,"S. cerevisiae deletion strains, locus YMR263W, strain SAP30, stronger effect = lower value",0.92
same,normalized growth,"S. cerevisiae deletion strains, locus YMR307W, strain GAS1, stronger effect = lower value",0.574 (active)
same,normalized growth,"S. cerevisiae deletion strains, locus YNL153C, strain GIM3, stronger effect = lower value",0.976
same,normalized growth,"S. cerevisiae deletion strains, locus YNL298W, strain CLA4 (second series), stronger effect = lower value",0.761 (active)
same,normalized growth,"S. cerevisiae deletion strains, locus YNL322C, strain KRE1, stronger effect = lower value",1.05
same,normalized growth,"S. cerevisiae deletion strains, locus YNR030W, strain Alg12, stronger effect = lower value",0.922
same,normalized growth,"S. cerevisiae deletion strains, locus YPL055C, strain LGE1, stronger effect = lower value",0.963
same,normalized growth,"S. cerevisiae deletion strains, locus YPL241C, strain CIN2, stronger effect = lower value",0.933
same,normalized growth,"S. cerevisiae deletion strains, locus YPR135W, strain CTF4, stronger effect = lower value",0.78
same,normalized growth,"S. cerevisiae strains, strain wild type, stronger effect = lower value",0.923
